A word on the inhibition: it is the percentage by which the read-out fell short of the control.

For some assays here: Entries with a potency or affinity are not part of this list. Activity calls are given as the source filed them.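 How the source made its calls, unless noted: active means signal rise over 3 SD above mean of control wells given weak agonist, in both repeats and first screen; inactive means the rest.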

Among the data in PubChem BioAssay are outcome and inhibition values, retold here.

The test system of assay [1] is TRPC4 beta (transient receptor potential cation channel C4), mouse. Put plainly: activators of mouse TRPC4 channel, confirmation, cell-based, Fluo4 calcium, HEK293 TRPC4beta/mu-opioid, duplicates, 10 µM (AID 2426;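 active means fluorescence ratio normalized to control raised more than 50% in primary screen plus both repeat runs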). The conditions noted are these: Fluo4 calcium fluorescence, at 10 µM; stronger effect = higher value.
The subject of assay [2] is transient receptor potential cation channel C4 beta (TRPC4), mouse. Put plainly: activators of mouse TRPC4 channel, confirmation, cell-based, second round, Fluo4, HEK293 TRPC4beta/mu-opioid, 1 µM (AID 2461;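 active means primary screen active and over 50% activation in each of two duplicate runs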). The following applies: Fluo4 calcium fluorescence, at 1 µM; stronger effect = higher value.
Assay [3] relates to TRPC4 (transient receptor potential cation channel C4 beta), mouse. Put plainly: positive allosteric modulators of mouse TRPC4, confirmation, cell-based, second round, Fluo-4, HEK293 TRPC4beta/mu-opioid, 1 µM (AID 2554;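 active means primary screen hit whose fluorescence ratio, in both repeats, exceeds the weak agonist control mean by 3 SD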). The conditions noted are these: DAMGO EC20, Fluo-4 calcium flux, at 1 µM; stronger effect = higher value. (Calcium flux is commonly read through the fluorescence of an indicator in the cells.)

Assay [4] deals with TRPC4 beta (transient receptor potential cation channel C4), mouse. Put plainly: positive allosteric modulators of mouse TRPC4, confirmation, cell-based, Fluo-4, HEK293 TRPC4beta/mu-opioid (AID 2555;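 active means primary screen hit whose calcium fluorescence ratio, in both repeats, exceeds the weak agonist control mean by 3 SD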). The conditions noted are these: DAMGO EC20, Fluo-4 calcium flux, at 10 µM; stronger effect = higher value.
Assay [5] deals with Short transient receptor potential channel 4 (Mus musculus) (UniProt Q9QUQ5). Put plainly: inhibitors of mouse TRPC4 channel, confirmation, cell-based, Fluo4, HEK293 TRPC4beta/mu-opioid (AID 2636;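 active means calcium signal cut by more than 3 SD below the full-agonist control yet still positive, in both repeats and the earlier primary screen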). The conditions noted are these: DAMGO, Fluo4 calcium flux, at 10 µM; stronger effect = higher value.
Chain of Short transient receptor potential channel 4 (Mus musculus) (Q9QUQ5 whole entry, looked up): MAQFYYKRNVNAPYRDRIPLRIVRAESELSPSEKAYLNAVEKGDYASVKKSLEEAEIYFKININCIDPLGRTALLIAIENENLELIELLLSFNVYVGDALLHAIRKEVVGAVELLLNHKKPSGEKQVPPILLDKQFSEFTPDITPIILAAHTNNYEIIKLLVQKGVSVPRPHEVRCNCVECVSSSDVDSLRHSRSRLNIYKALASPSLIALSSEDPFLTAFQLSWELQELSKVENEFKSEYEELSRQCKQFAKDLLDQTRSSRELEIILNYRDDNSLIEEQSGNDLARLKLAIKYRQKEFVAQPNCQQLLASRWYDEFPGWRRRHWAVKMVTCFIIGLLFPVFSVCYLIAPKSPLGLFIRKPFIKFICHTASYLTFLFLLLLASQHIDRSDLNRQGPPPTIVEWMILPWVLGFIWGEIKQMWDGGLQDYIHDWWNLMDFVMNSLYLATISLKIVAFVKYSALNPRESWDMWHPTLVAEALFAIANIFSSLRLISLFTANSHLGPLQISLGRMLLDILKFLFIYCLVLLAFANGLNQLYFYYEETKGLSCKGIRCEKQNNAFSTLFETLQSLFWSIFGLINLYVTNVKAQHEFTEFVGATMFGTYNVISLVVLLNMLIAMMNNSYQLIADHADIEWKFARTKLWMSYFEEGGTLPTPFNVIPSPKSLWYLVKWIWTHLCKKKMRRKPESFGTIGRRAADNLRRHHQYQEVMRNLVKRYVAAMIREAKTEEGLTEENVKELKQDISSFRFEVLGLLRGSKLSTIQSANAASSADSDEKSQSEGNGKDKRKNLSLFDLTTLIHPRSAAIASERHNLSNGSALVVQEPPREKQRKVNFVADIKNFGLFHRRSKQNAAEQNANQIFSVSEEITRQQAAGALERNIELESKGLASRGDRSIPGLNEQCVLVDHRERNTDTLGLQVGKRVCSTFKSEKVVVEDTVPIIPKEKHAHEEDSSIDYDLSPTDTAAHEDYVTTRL
Assay [6] has the same target. Put plainly: inhibitors of mouse TRPC4 channel, confirmation, cell-based, second round, Fluo4, HEK293 TRPC4beta/mu-opioid, 1 µM (AID 2637;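 active means calcium signal ratio cut to more than 3 SD under the fully stimulated control mean yet still positive, in both repeats and the primary screen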;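 on inhibition: percent of integrated ratio relative to wells lacking test compound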). The following applies: Fluo4 calcium flux, DAMGO, at 1 µM; stronger effect = higher value.
Assay [7] shares this target. Put plainly: mouse TRPC4 channel activators, dose response, cell-based, HEK293 TRPC4/mu-opioid, Fluo-4 calcium (AID 434937;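 active means primary screen activator hit with a dose response curve and TRPC4 channel activation at any tested dose; inactive means no activation, no dose response, or not a primary hit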).
Assay [8] has the same target. Put plainly: TRPC4 positive allosteric modulators, dose response, cell-based, HEK293 TRPC4/mu-opioid, Fluo-4 calcium, EC20 DAMGO (AID 434941;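 active means earlier screen potentiator hit that boosts the TRPC4 ion channel at some dose, with a dose response; inactive means no potentiation, no dose response, or not a prior hit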;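 further: calcium entry triggered by an EC20 dose of DAMGO at the co-expressed mu-opioid receptor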).
In assay [9] the target is Short transient receptor potential channel 6 (Mus musculus) (UniProt Q61143). Put plainly: inhibition of mouse TRPC6 channel, confirmation, selectivity assay for TRPC4 inhibitor project, cell-based, HEK293, membrane potential dye, duplicate (AID 434948;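 active means active in primary screen and both duplicates, each dropping signal beyond three positive-control SD with fluorescence still positive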). The conditions noted are these: HEK293 TRPC6, membrane potential dye fluorescence, at 10 µM, stimulated with maximal-effect acetylcholine; stronger effect = higher value.
Chain of Short transient receptor potential channel 6 (Mus musculus) (Q61143 whole entry, looked up): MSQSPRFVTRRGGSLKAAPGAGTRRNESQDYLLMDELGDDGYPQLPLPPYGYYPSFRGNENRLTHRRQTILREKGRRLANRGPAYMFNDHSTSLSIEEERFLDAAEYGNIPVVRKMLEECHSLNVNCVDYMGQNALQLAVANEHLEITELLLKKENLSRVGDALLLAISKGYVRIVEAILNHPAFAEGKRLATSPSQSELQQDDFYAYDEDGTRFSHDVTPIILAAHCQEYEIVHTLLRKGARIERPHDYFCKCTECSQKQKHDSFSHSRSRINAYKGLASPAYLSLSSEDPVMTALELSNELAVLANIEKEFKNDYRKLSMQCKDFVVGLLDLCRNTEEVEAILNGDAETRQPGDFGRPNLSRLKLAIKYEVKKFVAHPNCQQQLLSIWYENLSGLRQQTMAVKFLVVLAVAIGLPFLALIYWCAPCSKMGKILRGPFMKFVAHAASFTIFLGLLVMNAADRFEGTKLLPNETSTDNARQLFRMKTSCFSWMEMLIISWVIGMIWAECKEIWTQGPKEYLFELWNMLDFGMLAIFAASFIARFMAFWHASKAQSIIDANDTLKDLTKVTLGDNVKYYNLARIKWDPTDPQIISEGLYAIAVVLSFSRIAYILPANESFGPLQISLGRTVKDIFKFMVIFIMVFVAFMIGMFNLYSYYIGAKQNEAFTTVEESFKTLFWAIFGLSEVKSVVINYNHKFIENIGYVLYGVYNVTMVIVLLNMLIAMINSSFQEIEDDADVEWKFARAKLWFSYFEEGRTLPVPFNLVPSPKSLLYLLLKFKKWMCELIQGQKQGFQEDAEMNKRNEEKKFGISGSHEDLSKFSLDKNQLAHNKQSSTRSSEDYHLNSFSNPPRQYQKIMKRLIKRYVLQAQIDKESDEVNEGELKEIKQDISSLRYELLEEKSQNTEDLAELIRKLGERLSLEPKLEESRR

Assay [10] has the same target. Put plainly: activation of mouse TRPC6 channel, confirmation, selectivity assay for TRPC4 activator project, cell-based, HEK293, membrane potential dye, duplicate (AID 434950;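 active means membrane potential signal rise above negative control mean plus 3 SD in both duplicates, also active in the earlier TRPC4 screen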). The conditions noted are these: HEK293 TRPC6, membrane potential fluorescence, at 10 µM; stronger effect = higher value.
Assay [11] shares this target. Put plainly: TRPC6 potentiation by TRPC4 potentiator hits, confirmation, selectivity assay for TRPC4 potentiator project, HEK293 cells, membrane potential dye, duplicate (AID 434952;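 active means compound raising the membrane signal above positive-control mean plus 3 SD in both repeats, and a primary screen hit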). The conditions noted are these: HEK293 TRPC6, membrane potential dye fluorescence, at 10 µM, maximal acetylcholine added after compound; stronger effect = higher value.
Assay [12] deals with Short transient receptor potential channel 4 (Mus musculus) (UniProt Q9QUQ5). Put plainly: calcium flux activators in TRPC4/5HT1a cells, counter-screen for TRPC4 activator project, cell-based, second counter screen, HEK293 TRPC4/5HT1a, Fluo-4 (AID 434977;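 active means calcium signal rise above buffer-control mean plus 5 SD in both duplicates, and also a hit in the primary screen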). The following applies: Fluo-4 calcium flux, at 10 µM; stronger effect = higher value.
Assay [13] can be described thus: calcium flux inhibitors in TRPC4/5HT1a cells, confirmation, counter-screen for TRPC4 inhibitor project, cell-based, second counter screen, HEK293 TRPC4/5HT1a, Fluo-4 (AID 434978;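 active means primary screen active whose calcium signal fell more than 3 SD beyond the full-serotonin control mean in both duplicate plates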;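 on outcome: serotonin given first at submaximal then at maximal dose after compound preincubation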). The conditions noted are these: Fluo-4 calcium flux, at 10 µM, serotonin added to trigger calcium flux; stronger effect = higher value.
For assay [14], the system named is TRPC4 (mouse), co-expressed with 5HT1a in HEK293. Put plainly: calcium flux potentiators in TRPC4/5HT1a cells, confirmation, counter-screen for TRPC4 potentiator project, cell-based, second counter screen, HEK293 TRPC4/5HT1a, Fluo-4 (AID 434979). The conditions noted are these: Fluo-4 calcium flux, at 10 µM, serotonin added at its EC20 dose; stronger effect = higher value.

Assay [15] is described as follows: calcium flux activation in mu-opioid HEK293 cells, confirmation, counter-screen for TRPC4 activator project, cell-based, HEK293 mu-opioid receptor line (AID 449723;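 active means hit in primary screen, with calcium signal over 5 SD above buffer well mean in both duplicates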;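 further: counter screen cells carry the mu-opioid receptor alone and lack TRPC4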). The following applies: Fluo-4 calcium fluorescence, at 10 µM; stronger effect = higher value.
Assay [16] can be described thus: calcium flux enhancement in mu-opioid HEK293 cells, confirmation, counter-screen for TRPC4 allosteric potentiator project, cell-based, HEK293 mu-opioid receptor line (AID 449724;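 active means calcium signal rise more than 3 SD above the low-dose agonist control mean, in both duplicate plates and the primary screen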;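 further: HEK293 cells carrying mu-opioid receptor only with no TRPC4 channel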). The conditions noted are these: Fluo-4 calcium flux, at 10 µM, compound added before EC20 DAMGO stimulus; stronger effect = higher value.

In the case of `Cc1n[nH]c(C)c1CCCCOc1ccccc1`, the result in assay [1], in [2], in [3], in assay [4], in [7] and in assay [8] was inactive. The call in assay [9], in [10], in assay [11], in [12], in assay [14] and in assay [15] was inactive. For the same compound, in [16], the outcome was inactive. Moreover, the inhibition in [5] is 95% (active); in [6] it was 40% (active); in assay [13], 31.5% (active).
In the case of `CC(C)Sc1nc2sc3c(c2c2nnc(SCC(=O)NCc4ccco4)n12)CCCC3`, the outcome in [1], in assay [2], in [3], in [4], in [6] and in [7] was inactive. Also, the result in assay [8], in assay [9], in [10], in [11], in assay [12] and in [14] was inactive. The result in assay [15] and in [16] was inactive. Moreover, the inhibition in assay [5] was 78% (active); in assay [13], 16.9% (active).
Turning to `Cc1ccn2c(CNCCCn3cccn3)c(C(=O)N3CCCCCC3)nc2c1`, the outcome in assay [1], in assay [2], in assay [3], in [4], in [7] and in assay [8] was inactive. Further, the compound was called inactive in assay [9], in assay [10], in [11], in [12], in assay [13] and in assay [14]. Moreover, the outcome in assay [15] and in assay [16] was inactive. The figures for the inhibition in [5] and in [6] were 78% (active) and 47% (active), respectively.
For the compound `Cc1nn(C(=O)CNS(=O)(=O)c2ccccc2)c(C)c1Sc1ccc(Cl)cc1`, the outcome in assay [1], in assay [2], in assay [3], in [4], in assay [7] and in assay [8] was inactive. Further, the result in assay [10], in assay [11], in assay [12], in assay [14], in assay [15] and in assay [16] was inactive. The inhibition in [5] was 89% (active); in [6], 62% (active); in assay [9], 52.5% (active); in assay [13] it was 11.3% (active).
On to `COCCNc1c2c(nc3ccccc13)CCC2`, for which the outcome in assay [1], in assay [2], in assay [3], in [4], in assay [7] and in [8] was inactive. The compound was called inactive in assay [10], in [11], in [12], in [14], in [15] and in assay [16]. Further, the inhibition in assay [5] was 100% (active); in [6], 57% (active); in [9], 37.5% (active); in assay [13], 11.8% (active).
In the case of `C=CCc1ccccc1OCC(O)CN1CCN(c2ccccc2OC)CC1` (centres undefined), the outcome in [1], in assay [2], in assay [3], in assay [4], in assay [6] and in [7] was inactive. Also, the outcome in assay [8], in assay [9], in [10], in [11], in assay [12] and in [14] was inactive. Further, the result in assay [15] and in assay [16] was inactive. Further, the inhibition was 68% (active) in [5] and 13.1% (active) in assay [13].
As to `Nc1c2c(nc3c1CCCC3)CCCC2` (tested in a mixture with another compound), the result in [1], in assay [2], in assay [3], in assay [4], in [7] and in assay [8] was inactive. The call in assay [9], in [10], in assay [11], in assay [12], in assay [14] and in assay [15] was inactive. The result in [16] was inactive. The inhibition in assay [5] is 94% (active); in assay [6], 60% (active); in assay [13], 18.3% (active).
On to `Clc1cccc(C[n+]2cc(-c3ccccc3)n3c2CCC3)c1`, for which the outcome in assay [1], in assay [2], in assay [3], in assay [4], in [7] and in assay [8] was inactive. The outcome in assay [9], in [10], in [11], in [12], in [14] and in assay [15] was inactive. Also, the result in [16] was inactive. For the same compound, the inhibition was 95% (active) in assay [5], 51% (active) in [6] and 15.5% (active) in assay [13].
Regarding `CC(C)NCC(O)COCCOc1ccc(C(C)(C)C)cc1` (centres undefined), the result in [1], in assay [2], in [3], in assay [4], in assay [7] and in [8] was inactive. In addition, the compound was classed as inactive in assay [9], in assay [10], in [11], in [12], in [14] and in assay [15]. Further, the result in assay [16] was inactive. Moreover, the inhibition in assay [5] was 97% (active); in assay [6], 59% (active); in assay [13] it was 28.6% (active).
For the compound `CCc1ccc(/C=C2/SC(=S)N(CCCC(=O)Nc3ccccc3C(=O)O)C2=O)cc1`, the result in assay [1], in [2], in assay [3], in assay [4], in assay [6] and in [7] was inactive. Further, the result in assay [8], in [9], in assay [10], in assay [11], in assay [12] and in assay [14] was inactive. Besides, the result in assay [15] and in assay [16] was inactive. Further, the values for the inhibition in [5] and in [13] were 93% (active) and 21.2% (active), respectively.
With `O=C(Nc1ccnn1C1CCN(CCCC2CCCC2)CC1)c1ccccc1Cl`, the result in assay [1], in [2], in assay [3], in [4], in assay [6] and in [7] was inactive. For the same compound, the result in [8], in assay [9], in assay [10], in [11], in assay [12] and in assay [13] was inactive. Moreover, the outcome in assay [14], in assay [15] and in [16] was inactive. In addition, the inhibition in assay [5] is 97% (active).
For the compound `N#Cc1c(N2CCCCC2)nc(N)c2c(N)nc3c(c12)CC(c1ccccc1)O3` (centres undefined), the result in assay [1], in [2], in assay [3], in assay [4], in [7] and in assay [8] was inactive. For the same compound, the compound was classed as inactive in [9], in assay [10], in [11], in [12], in [14] and in [15]. Also, in [16], the outcome was inactive. The values for the inhibition in assay [5], in [6] and in [13] were 87% (active), 49% (active) and 31.5% (active), respectively.
Regarding `CCOc1cc(CNCc2cccs2)ccc1OCC(=O)NC(C)(C)C`, the outcome in assay [1], in assay [2], in [3], in assay [4], in assay [7] and in [8] was inactive. Further, the call in assay [9], in assay [10], in [11], in assay [12], in assay [13] and in [14] was inactive. Further, the result in [15] and in assay [16] was inactive. Further, the inhibition in assay [5] is 98% (active); in assay [6] it was 49% (active).
With `COc1cc(CNC2CCCC2)c(Br)cc1OC1CCCC1`, the result in assay [1], in assay [2], in [3], in assay [4], in [6] and in assay [7] was inactive. The result in assay [8], in assay [10], in assay [11], in [12], in [13] and in [14] was inactive. Also, the result in [15] and in assay [16] was inactive. In addition, the inhibition in assay [5] is 95% (active); in assay [9], 53% (active).
